# Screening results from PubChem.
# SW480 rereplic – induces DNA re-replication in SW480 colon adenocarcinoma cells; SW480 DNA re-replication, Hoechst DNA content imaging, 48 h; Potency, µM (top dose mostly 46.1 µM), hits mostly activators; 1.8% of 340,000 active; also: nearly all actives have a fitted effect of over 55% in size
#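 Image-based read-out: total Hoechst fluorescence of nuclei (405 nm excitation, 500-530 nm emission), with hits raising the fraction of high-intensity nuclei. SW480 colon cells incubated 48 hr with compounds at 37 C.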
# HT1080-NT tox – kills 2HG-producing HT-1080-NT fibrosarcoma cells; HT-1080-NT fibrosarcoma viability, CellTiter-Glo ATP luminescence, 48 h; Potency, µM (series often up to 46.1 µM), actives largely listed as cytotoxic; 1.6% of 360,000 active; AID 686970;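 also: NT is the 2HG producing partner of a matched IDH1 knockdown line; nearly all actives have a fitted effect of over 55% in size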
#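 750 cells/well, RPMI + 5% FBS; 2 h settle, compound pin-transfer, 48 h at 37 degrees C. CellTiter-Glo 10 min RT, luminescence. Normalized to DMSO and media-only wells.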
# KB-V1 cytotox – KB-V1 MDR subline cytotoxicity. KB-V1 MDR cells viability, CellTiter-Glo, 72 h. Potency, µM (top dose mostly 46.1 µM), usual class: cytotoxic. 3.4% of 400,000 active. AID 1347076; also: nearly all actives have a fitted effect of over 60% in size
#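 Potencies derive from concentration-effect curves fitted to normalized luminescence (CellTiter-Glo) of KB-V1 cells treated for 72 h at 37 degrees C in phenol-red-free DMEM containing 10% FBS.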
# KB-3-1 cytotox – KB-3-1 parental cell cytotoxicity | Potency, µM (series often up to 46.1 µM), most hits filed as cytotoxic | AID 1347075 | KB-3-1 viability, CellTiter-Glo ATP luminescence, 72 h | 1.4% of 400,000 active; also: nearly all actives have a fitted effect of over 60% in size
#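 Cytotoxicity in the drug-sensitive parental line KB-3-1 was scored as loss of CellTiter-Glo luminescence following 72 h incubation with compound. Values come from curve fitting of normalized concentration-response data.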
# MCF10A rerep – induces DNA re-replication in MCF 10a normal breast cells; MCF 10A DNA re-replication, Hoechst nuclear intensity, 48 h; Potency, µM (doses to about 46.1 µM), usual class: activators; 2.9% of 350,000 active; AID 624296; also: nearly all actives have a fitted effect of over 50% in size
# HT1080 IDH1KD tx – toxicity to HT-1080 IDH1 knockdown cells (counter line). HT-1080 IDH1 knockdown viability, ATP luminescence, 48 h. Potency, µM (series often up to 46.1 µM), usual class: cytotoxic. 2% of 360,000 active
#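 CellTiter-Glo luminescence after 48 h compound exposure at 37 degrees C of IDH1-knockdown HT-1080 cells in 5% FBS RPMI. %Activity scaled between DMSO wells and cell-free media wells, with curves fitted and assigned curve classes.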
# A number is an active result; – = inactive; ? = inconclusive; · = no result given; [ ] = remark or other dose. This is a sample that favours compounds with a hit; in the whole collection about 8% have one here. Calls follow the shape of the dose curve; as a rule, active = well fitted curve in the direction sought with a large enough effect; inconclusive = small, poorly fitted or top-dose-only effect, or another doubt; inactive = no such curve, though single readings can be large; an effect the other way counts as inactive or inconclusive.
SMILES,SW480 rereplic,HT1080-NT tox,KB-V1 cytotox,KB-3-1 cytotox,MCF10A rerep,HT1080 IDH1KD tx
Cc1ccc(Cn2cc(C=O)c(-c3ccc(C)cc3)n2)cc1,–,–,16µM,–,?,–
CCCCCCCCN1C(=O)[C@H](CC(=O)NCCCC)C[C@@]2(C(=O)OCC)CCCC=C12,·,?,21µM,?,·,?
CCCCCCCSc1cc(OC)c(CCNC)cc1OC,?,23µM,18µM,?,?,–[9.24 µM]
CC1CN(C(=O)c2ccc(S(=O)(=O)Nc3ccccc3F)cc2)CC(C)O1 (configuration not stated),–,–,–,–,–,–
CC(=O)Nc1cc(-c2ccc(C(=O)NC3CC3)cc2)cn2c(-c3ccc(F)c(Cl)c3)cnc12,·,?,?,–,·,18µM
Cn1c(=O)n(C)c2cc(CNCCc3ccccc3F)ccc21,·,·,–,–,·,·
CCCC(=O)Nc1cc(C(=O)N2CCC3(CC2)OCCO3)ccc1S(=O)(=O)c1ccc(C)cc1,–,–,10µM,–,–,–
CCOC(=O)[C@]12Cc3cc(OC)ccc3[C@H]1N(Cc1ccccc1)C(=O)c1cc(F)c(F)cc12,–[9.22 µM],–,?,?,?,–
COc1cccc(C(O)c2nc(-c3ccncc3)cs2)c1 (configuration not stated),·,?,?,–,·,–
CC1=C(N2CC2)C(=O)C(CO)=C(N2CC2)C1=O,?,?,0.26µM,0.46µM,?,0.0058µM
CC1OC1P(=O)(O)O (configuration not stated),–,·,·,·,–,·
CC(C)c1ccc(C(O)P(=O)(OCc2ccccc2)c2ccc(N(C)C)cc2)cc1 (configuration not stated),–,–,–,–,?,–
O=C1NC(=O)N(Cc2ccccc2)C(=O)/C1=C/C=C/c1ccco1,18µM,?,–,15µM,4.1µM,?
Cc1ccc(S(=O)(=O)N2CCCCC2)cc1NC(=O)CN1CC=C(c2ccccc2)CC1,–,–,6.5µM,?,?,–
CSc1ncc(C(=O)Nc2ccc(Cl)cc2C(=O)c2ccccc2)c(C)n1,·,·,–,–,·,·
Cc1ccc(-n2c(/C=C/c3ccc(Br)s3)nc3ccccc3c2=O)cc1,·,·,–,?,·,·
Cc1nc2c(-c3ccccc3)c(C)nn2c(C)c1CCC(=O)N1CCC2(CC1)OCCO2,–,–,13µM,–,–,–
C=CCn1c(O)c(N=Nc2c(C)n(C)n(-c3ccccc3)c2=O)c(=O)[nH]c1=S,?,–,3.3µM,?,–,–
Cc1c(N=Nc2c(O)[nH]c(=S)[nH]c2=O)c(=O)n(-c2ccccc2)n1C,–,?,–,–,–,–
NCC(O)c1cccc(O)c1 (configuration not stated),–,·,·,·,–,·
Brc1ccc(Oc2ccc(Br)cc2Br)c(Br)c1,–,–,–,–,?,–
COc1ccc(CN2C(=O)NC(=O)/C(=C\c3ccco3)C2=O)cc1,–,–,–,–,–,–
O=[N+]([O-])c1cc(C(F)(F)F)ccc1Cl,–,–,–,–,?,–
COc1cc(NS(=O)(=O)c2ccc3c(c2)oc(=O)n3C)cc(OC)c1OC,21µM,?,?,7.3µM,?,?
CN(Cc1ccc(OC(F)F)cc1)C(=O)c1ccccc1Sc1ccccc1C#N,–,–,?,–,?,–
CCCCN1CC(=O)N2[C@H]3c4cc(C)ccc4OC[C@@H]3[C@H](c3ccccc3)[C@]2(C)C1=O,–,–,?,–,?,–
CCOC(=O)c1c(C)c(C(=O)Nc2cc(OC)ccc2OC)c(C)n1CC,?,7.1µM,–,–,?,7.1µM
COP(=O)(OC)OC=C(Cl)Cl,13µM,·,·,·,12µM,·
Cc1nc2nc(SCC(=O)N3CCC4(CC3)OCCO4)nn2c(C)c1Cc1ccccc1,–,–,26µM,?,–,–
O[C@H]1[C@H]2[C@H](O)CCCN2C[C@H]1O,–,·,·,·,–,·
